Screening results (PubChem)
Only a selection was taken, and hits are over-represented in it overall.
Pf Dd2 growth: qHTS Primary assay for Inhibitors of Plasmodium falciparum Dd2 growth in vitro. Potency, µM (series often up to 28.9 µM), hits mostly inhibitors. P. falciparum Dd2 growth, SYBR Green, 72 h. actives 4.3% (n = 120,000); active = well fitted inhibition curve with a large enough effect; also: nearly all actives have a fitted effect of over 65% in size
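Readout: SYBR Green fluorescence, 485 nm excitation, 535 nm emission, after ~16 h lysis at 37C. Before that, Dd2-infected red cells (2.5% hematocrit) grew 72 h with compound, 29 uM top final concentration.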
Of the large screens only hits and unclear results are named; the others gave an inactive call.

CC(=O)C1=C(c2ccc(Cl)c(Cl)c2)N(C(C)=O)n2c(nnc2-c2ccccc2)S1	none
CCc1cc(=O)n(CC(=O)Nc2ccccc2C)c(-c2ccccc2)n1	Pf Dd2 growth 10µM
COc1cccc(CN2C(=O)CCCCC2C(=O)NC2CCCCCC2)c1 (centres undefined)	Pf Dd2 growth 8.91µM
O=C1Nc2c(c(=O)[nH]c(=O)n2-c2ccc(F)cc2)C1(NS(=O)(=O)c1ccc(Cl)cc1)C(F)(F)F (centres undefined)	none
CN(Cc1ccc(N2CCNC2=O)cc1)CC1CCCN(CCc2ccc(F)cc2)C1 (centres undefined)	Pf Dd2 growth 13µM
O=C(C1CC=CCC1)N1CCC(C2CCNC2)CC1 (centres undefined)	none
Cc1ccc(C)c(N2CCN(CCCNc3ncnc4onc(-c5ccc(Cl)cc5)c34)CC2)c1	none
Cc1ccnn1CCC(=O)N1CCOC(Cc2ccc(F)cc2)C1 (centres undefined)	none
CC1=C[C@@H](CN2CCN(c3ncccn3)CC2)[C@H](C(C)C)C[C@H]1Cc1nnc(-c2cncn2C)o1	none
CC(C)NC(=O)NCc1nnc2n1C(C(=O)NCc1ccc(F)cc1)CC2 (centres undefined)	none
CC(=O)NCc1ccc(-c2cc(NC3CCCC3)nc3[nH]ccc23)nc1	none
COc1cc(F)cc(-c2ncc3c(n2)OCCN(C)C3=O)c1	none
Cc1ccc(NC(=O)N2CCC(CCNC(=O)CCC3CCCC3)CC2)cc1	none
CCc1nnc2ccc(N3CCN(C)CC3)nn12	none
COc1ccc(-c2ccc3nc(-c4ccc(C)c(F)c4)oc3c2)c(OC)c1OC	none
O=C(NC1CCCC1)C1CCCN(c2nc(-c3ccccc3)nc3c2CCC3)C1 (centres undefined)	none
CCOc1cc(=O)n2c(c1C(=O)Nc1cccc(C)c1)CCCC2	none
CNC(C)c1ccc(Oc2ccccc2)cc1 (centres undefined)	Pf Dd2 growth 11µM
Cc1ccc(Cn2c(CN3CCC(C(=O)NCc4ccccc4C)CC3)cc3ccccc32)cc1	none
Cc1ccc(NC(=O)N2CCN(c3nnc(C)c4c(C)n(-c5ccccc5)nc34)CC2)c(Cl)c1	none
CCCN1CCCC12Cc1ccccc1CN(C(=O)CCCC(=O)O)C2 (centres undefined)	none
COc1ccc2nc3n(c2c1)[C@@H](CNC1CCOCC1)COC3	none
CN(CC(=O)N1CCC(CCOc2ccccc2F)C1)S(=O)(=O)c1ccc2c(c1)oc(=O)n2C (centres undefined)	none
COc1ccc(-c2nn(-c3ccccc3)cc2CN2CCC(F)CC2)c(F)c1	Pf Dd2 growth 11µM
CCN1CCN(CCCNC(=O)c2cc3c(=O)n(C)c4ccccc4c3s2)CC1	Pf Dd2 growth 3.2µM
CCOC(=O)c1ccc(NC(=O)CCCc2nc(-c3cc(OC)c(OC)c(OC)c3)no2)cc1	Pf Dd2 growth 12.6µM
CN(C)CCNc1cc(-c2ccc3ccccc3n2)c2cc[nH]c2n1	Pf Dd2 growth 13µM
O=C(NC1CC1)[C@@H]1C[C@H](Oc2cccnc2)CN1	none
Cc1cccc(NC(=O)Cn2c(-c3cnccn3)nc(C)c(CCO)c2=O)c1C	none
CCc1noc(-c2cccn3c(CNC(=O)c4ccoc4)nnc23)n1	none
CN(Cc1cccnc1)Cc1nc(CC(N)=O)nn1-c1ccc2c(c1)CCC2	none
CCOc1cc(=O)n2c(c1C(=O)Nc1ccc3c(c1)OCCO3)CCCCC2	none
COc1cccc(C(=O)N2CCCN(c3cc(-c4ccc(Cl)cc4)[nH]n3)CC2)c1	Pf Dd2 growth 3.98µM
Cc1nn(-c2ccc(C(C)(C)C)cc2)c(C)c1[C@@H]1C=C[C@@H](NC(=O)Nc2ccccc2)C1	none
O=S(=O)(N[C@H]1[C@H](O)[C@H](O)C[C@@H]1c1cncnc1)c1ccc(C(F)(F)F)cc1	none
Cc1ccccc1CNC(=O)c1ccc(CSc2nc3cccnc3n2Cc2ccccc2)cc1	none
CCc1ccccc1NC(=O)N1C[C@@H](F)C[C@H]1C(=O)N1CCc2ccccc2C1	Pf Dd2 growth 3.2µM
COc1cc(OC(F)(F)F)ccc1C(=O)NCc1nnc2n1C(C(=O)O)CC2 (centres undefined)	none
O=C(Cc1ccc(Cl)cc1)N1CCN(c2nnc3ccccn23)CC1	none
COc1cccc(N2CCN(C(=O)Cn3c(-c4cccs4)cc4ccccc43)CC2)c1	none
CN(C)CCNC(=O)c1cnc2c(c1)N(C(=O)Cc1cn(C)c3ccccc13)CCC2	none
Nc1c(C(=O)Nc2ccccc2)sc2nc3c(cc12)CN(Cc1ccccc1)CC3	none
CC(=O)N[C@H]1C[C@@H](Cc2cc(CN3CCCCC3)on2)C1(C)C	Pf Dd2 growth 22µM
Cn1cc(-c2cc3c(ccn3Cc3ccncc3)c(N3CCOCC3)n2)cn1	none
O=C(Nc1ccc2ncnc(N3CCCCC3)c2c1)c1ccsc1	none
CC(C)c1nnc(C2CN(C(=O)C3CCCC3)CC23CCOCC3)o1 (centres undefined)	none
O=C1NC(C(=O)N2CCOCC2)CN1Cc1ccccc1 (centres undefined)	none
Cc1ccc(-c2cn3c(n2)CO[C@@H](CNCc2ccc(-c4ccccn4)cc2)C3)cc1	Pf Dd2 growth 13µM
CCCC(=O)N1CC2(CCCN2CC2CC2)Cc2ccccc21 (centres undefined)	Pf Dd2 growth 8.91µM
COCc1nncn1C1CCN(S(=O)(=O)c2cccc(C)c2)CC1	none
CC1=C[C@@H](CNS(=O)(=O)c2cccs2)[C@H](C(C)C)C[C@H]1CC(=O)NCCN1CCOCC1	none
CN1CC(=O)N(C2CNC2)Cc2c(NC3CC3)ncnc21	none
O=S(=O)(NC1CCc2nnc(C3CC3)n2CC1)c1cccnc1 (centres undefined)	none
O=C(O)C1CN(CC2CC2)CCN(C(=O)c2cc(=O)[nH]o2)C1 (centres undefined)	none
CC(=O)N1CCC(N2CC[C@H](c3nnc(-c4ccco4)o3)C2)CC1	none
CCc1ccccc1Nc1cc(C(=O)NCCCN(C)C2CCCCC2)c2ccccc2n1	none
Cc1c(CN(C)c2cc(C3CC(O)C3)nc(N)n2)[nH]c2ccccc12 (centres undefined)	none
CC1Cc2cc(S(=O)(=O)NCc3ccccc3)ccc2N1C(=O)C1CCC1 (centres undefined)	Pf Dd2 growth 3.55µM
CCOC(=O)C1=C(C)N=C2SC=C(CC(=O)N3CCCC3)N2C1c1ccc(Cl)cc1 (centres undefined)	none
COc1cccc(N2CCN(c3ncnc4onc(-c5ccc(Cl)cc5)c34)CC2)c1	none
CC1=C[C@@H](CNC2CCOCC2)[C@H](C(C)C)C[C@H]1Cc1nc2ccccc2[nH]1	none
CCn1c2ccccc2c2cc(C(=O)N3CCCCCCNC(=O)CC3)ccc21	none
CN1CCN(C(=O)c2cnn(-c3ccc(F)cc3F)c2C2CCN(C(=O)OC(C)(C)C)CC2)CC1	none
O=C(NCCc1ccncc1)C1CN(C(=O)Cc2ccc(F)cc2)CC12CCOCC2 (centres undefined)	none
CC(=O)N1Cc2ccccc2CC2(CCN(CC3CCNCC3)C2)C1 (centres undefined)	none
CCN1c2cc(C(=O)NCc3ccc(C)cc3)ccc2C(=O)N2CCCCCC21 (centres undefined)	none
O=C(Cn1c(=O)n(Cc2ccc(C(=O)NCc3ccc4c(c3)OCO4)cc2)c(=O)c2ccccc21)Nc1ccccc1F	none
